Numbering of substitutions follows the chain as printed. The full ranking holds about 24,000 sequences; the median of “enrichment r” is about 0.99, and the highest 2% start at about 3.7. The full list was thinned out, with the highest values kept by preference.

Experimental findings from publication PMC12136788 are described below.

First the molecules themselves.
B1: chr2:9725471:9725472:-_ENSG00000134308_ENST00000238081|hu_hu|FALSE|FALSE (ssRNA)
RNA: GGGAGUUCUACAGUCCGACGAUCUGCCGCAUCACAUUCUUCUCCUGCACUGUCUGAUGUCCAAAGUGUUAGGUUGUCUCUAAGCAACUGCAUGAUGAGGGUGCUGUCUUUGUAUGAGUCUUCAUUCAGUGUAUCAAGUUCAGCCAACAGAGGAUUGAGCAUCA
B2: 27821128_27827609_1759_CDS_ENSMUSG00000022263_ENSMUST00000090247|mouse|control|control (ssRNA)
RNA: GGGAGUUCUACAGUCCGACGAUCGCCCUGGUGAUGAUGAAUGGCGUCUUCCAGGUCCUGCAGCUCCGAGGGAAGGUCUACUUCACCACAGGCCUUACACCACGAGUCCACGUUGCUCAUGUACUUCUCAGCCUUCUGGUGAAACAACAGAGGAUUGAGCAUCA
B3: chr8:21961785:21961786:+_ENSG00000158863_ENST00000289921|hu_hu|FALSE|FALSE (ssRNA)
RNA: GGGAGUUCUACAGUCCGACGAUCGCACUGAGGAGAGGGGAGGGUCUGUGACUCCCAAACCCUCGAAUAUUUUAUGAAUCUAAGAGUCCAGACGCAGUUCAUCCACGGAGAUCUGCGCCCCGUCCACACCAACACCCACGUUUGCAACAGAGGAUUGAGCAUCA
B4: chr2:216981417:216981418:+_ENSG00000079246_ENST00000392132|hu_hu|hu_hu_hu_mus_True|8_48 (ssRNA)
RNA: GGGAGUUCUACAGUCCGACGAUCCUGAUACUGGUCCUUGCCAGCAAGGGCAUUAUCAGUGCCAUCUGUGCCAUAGAGGACUAACGCAAUCUCAUCCUUGCUCUCCGAAAAUACCUGUCGUUGGACAAACAUGGUUAUCACUUUCAACAGAGGAUUGAGCAUCA
B5: chr7:65705844:65705845:+_ENSG00000169902_ENST00000304842|hu_mus|hu_hu_hu_mus_False|18_108 (ssRNA)
RNA: GGGAGUUCUACAGUCCGACGAUCAAAAGGAUCUUUAUUACAUAAAUAAGGUGCCGGCUCCCCAUGUUUAACAAUGACCUCCAGAAGGAAGGCUUGCAUGGCAGAAUCUAGCACUUCAUCAGUAACACCCGCCUCAUCCAAGCGCAACAGAGGAUUGAGCAUCA
B6: chr18:43795804:43795805:+_ENSG00000152242_ENST00000321319|hu_hu|FALSE|FALSE (ssRNA)
RNA: GGGAGUUCUACAGUCCGACGAUCCUCCUCCAUCUUCAUUUCAGAAUUUCAAGUUAAAUCAUGGAGUAGAGUCUAGGAAAUGAUAUCAAAGAUGCAACAGGAAAGCAACCUGCGCUCCGCGGCGACUCCGUGCCUUCUCGCUCGCAACAGAGGAUUGAGCAUCA
B7: chr11:100882373:100882374:+_ENSMUSG00000019302_ENSMUST00000044721|mus_mus|mus_mus_mus_hu_True|38_108 (ssRNA)
RNA: GGGAGUUCUACAGUCCGACGAUCUUCCUGGUUAGUGUUGAUUUCCUUCAGUUCAUUUUCAAUCUUCUCAAAAUUGGCCUCUAAGUCAAUCAUGUCCCGAGGGAAGGGAACCUCUGGGUUUUCACCGGUGUCCAUAAUCGGAAUCAACAGAGGAUUGAGCAUCA
B8: chr1:46159212:46159213:+_ENSG00000159596_ENST00000372025|hu_mus|hu_hu_hu_mus_True|28_58 (ssRNA)
RNA: GGGAGUUCUACAGUCCGACGAUCUCUGAUCCCUCCCAAGAAAGCUAGGAAACCGGCUCCAUAAGCCAUCUGAGUGAAAGCUAAUAUGGGGAUAUAAGACUUUGUUAUCAGCAUGACAAGUGGGGGAGCAGUAAAGGGGAUUAACAACAGAGGAUUGAGCAUCA
B9: chr18:33597908:33597909:-_ENSMUSG00000042834_ENSMUST00000171533|mus_hu|motif|central (ssRNA)
RNA: GGGAGUUCUACAGUCCGACGAUCCAUCAAAAGAGUACAUGGAUAAAAUAUAGAGAUAUACAGACAAUUGAUGAACAUAAACGGCGGGGUUUGUUACAUCUAAAUGAAAAAAAAGGUGGGGGGGGGACUCUCAGCCUCUGCAAGCAACAGAGGAUUGAGCAUCA
B10: chr1:46159212:46159213:+_ENSG00000159596_ENST00000372025|hu_mus|hu_hu_hu_mus_True|1_28 (ssRNA)
RNA: B8 RNA with A83G, U84G, U86C, A143G
B11: chr19:16212804:16212805:+_ENSG00000167460_ENST00000300933|hu_mus|hu_hu_hu_mus_False|88_108 (ssRNA)
RNA: GGGAGUUCUACAGUCCGACGAUCAACAAAUAUGCAAUGAAGGAAAGCAUCAAGGAUGAACAGCAUUAAAGCUCAGUCAGAAGGCACAUGGGCAACAAUGAUCACCCCAGCAUUCUCGCUUGGAAUGCUUAAAGACAAUCUGUUCAACAGAGGAUUGAGCAUCA
B12: 104520116_104520236_3471_3pUTR_ENSMUSG00000027175_ENSMUST00000111118|mouse|control|control (ssRNA)
RNA: GGGAGUUCUACAGUCCGACGAUCAAGUUAAAAUUCCAGCCUAUGUGAAAAGAGAUACAAUUUAACACAGGUGACAGGACGCUCUGCUGUUAGUUUCCCUACAUCAAAGACUAUUCCAGUACAAUGAACAGGAGGGUUUGGAAGCAACAGAGGAUUGAGCAUCA
B13: chr1:46159212:46159213:+_ENSG00000159596_ENST00000372025|hu_mus|hu_hu_hu_mus_True|28_48 (ssRNA)
RNA: B8 RNA with A83G, U84G, U86C, G90A
B14: chr2:49628383:49628384:+_ENSMUSG00000026764_ENSMUST00000028102|mus_mus|FALSE|FALSE (ssRNA)
RNA: GGGAGUUCUACAGUCCGACGAUCUUGGUACUGACGGGGUUUGCAGACUUGCCCUGCAAAGGACCCCUCCAUCAGACUCCAAUAGCAGCCAACAGUGGCAACAACAUGAAACAAAGUGAACACAGGUAAACACAAAAUCAUCUUCAACAGAGGAUUGAGCAUCA
B15: chr9:122046315:122046316:+_ENSMUSG00000038145_ENSMUST00000120173|mus_hu|FALSE|FALSE (ssRNA)
RNA: GGGAGUUCUACAGUCCGACGAUCUAGUUUGGUCUGGGUGUCAAUAACUUCAUAAAGGCGGACGAUGUUAGGAUGCUGCACUAGUUUCAUGCAUCUCACUUCCUGGAAAAGAUGACCAGUAGCUAGAGUGUCCAGUUUUGUCUUCAACAGAGGAUUGAGCAUCA
B16: chr12:51141157:51141158:+_ENSG00000066084_ENST00000301180|hu_mus|FALSE|FALSE (ssRNA)
RNA: GGGAGUUCUACAGUCCGACGAUCUCAAAGAAAAGCAACAGAAAAUAAAAAAAAAAAAAGAAGUAGUCAUUACCAGAAGGAGGAAAAGACUAGAAGCCUGGGCAAGGCAUGAAGGUGUCUGCUGCAAUUUCAGUACUCGGGACACAACAGAGGAUUGAGCAUCA
B17: chr1:46159212:46159213:+_ENSG00000159596_ENST00000372025|hu_mus|hu_hu_hu_mus_True|28_108 (ssRNA)
RNA: B8 RNA with U33A, A83G, U84G, U86C
B18: chr18:33597908:33597909:-_ENSMUSG00000042834_ENSMUST00000171533|mus_hu|FALSE|FALSE (ssRNA)
RNA: B9 RNA with G82U, G83A, G85U, G86A
B19: chr16:94664806:94664807:+_ENSMUSG00000040785_ENSMUST00000117648|mus_mus|FALSE|FALSE (ssRNA)
RNA: GGGAGUUCUACAGUCCGACGAUCAUUAGGACUCUCAAAGUAUGCAGCGGCAUUUUCAUCUGCUCUGUUGCUGGCUACAAAAGAUGGCACCACUGGCAUGGAUCUUUGCAUUGGAUACUCAGAAGAAAUGUUGGCCAAAGGUGUCAACAGAGGAUUGAGCAUCA
B20: 15109990_15111016_889_CDS_ENSG00000179889_ENST00000396410|human|control|control (ssRNA)
RNA: GGGAGUUCUACAGUCCGACGAUCUGAGGAGACAUAACCCAGAGCCAAUGUUGCCAGAUUCACACCCUCCACAUGAAGCCAUAUGCCAUACUGCUCACAGAGUUCUUUCAAUCUCCCAAUCUUGUCUGUGUGUCCUACUGCUGCCAACAGAGGAUUGAGCAUCA
B21: 17503471_17513584_185_CDS_ENSG00000151552_ENST00000428702|human|control|control (ssRNA)
RNA: GGGAGUUCUACAGUCCGACGAUCCUUAAAGAGAGACUUGGAUUUGGCAUUGCCCCCGGCCCAUCCUCCAGCAACGCAAAGAAUUGCAUCCACCUUCUCUUCACCCAAGAGCUUUCCAACCUCAGCAGUCACCCAGUUGCGGGCCAACAGAGGAUUGAGCAUCA
B22: chr10:33190432:33190433:-_ENSG00000150093_ENST00000302278|hu_mus|hu_hu_hu_mus_True|1_98 (ssRNA)
RNA: GGGAGUUCUACAGUCCGACGAUCUACAUUUUCCAAACCUGCACAUGAAUAAAACCCUGGCCACAGAGCCCCAAAACUACCCUACUGUGACUAAGAUGCUGCUGCUGUGAGCUUGGUGUUGCAAAAUCCGCCUGAGUCAGUACUCAACAGAGGAUUGAGCAUCA

The assay has as its target T1, UNK ZnF1-3 (human, UniProt Q9C0B0 31-174).
T1 sequence: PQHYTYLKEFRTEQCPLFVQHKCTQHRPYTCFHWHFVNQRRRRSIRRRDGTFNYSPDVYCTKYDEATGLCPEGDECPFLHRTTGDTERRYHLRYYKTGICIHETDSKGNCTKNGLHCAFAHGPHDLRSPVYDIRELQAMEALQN
The experiment in a line: nsRBNS (natural sequence RNA bind-n-seq); RBNS binding buffer (assumed for nsRBNS): 25 mM Tris pH 7.5, 150 mM KCl, 3 mM MgCl2, 0.01% Triton X-100, 500 ug/ml BSA, 20 U/ml SUPERase-In, 4 C; UNK is unkempt and MSI1 is Musashi-1; names of the RNAs are library labels; protein concentration not given here; high values mean tight binding.
Turning to B1, the binding signal worked out at 0.929 enrichment R.

Regarding B2, the binding signal turned out to be 0.482 enrichment R. In turn, B3 registered a binding signal of 1.03 enrichment R.

As for B4, the binding signal was 0.64 enrichment R. In turn, B5 came in with a binding signal of 0.624 enrichment R. The result for B6 reads 0.921 enrichment R; that for B7, 0.664 enrichment R; that for B8, 1.32 enrichment R. B9: the binding signal worked out at 6.29 enrichment R. Molecule B10 registered a binding signal of 3.95 enrichment R. Turning to B11, the binding signal was 1.33 enrichment R. The result for B12 reads 1.5 enrichment R; that for B13, 1.5 enrichment R. B14: the binding signal came out at 0.994 enrichment R. The result for B15 reads 0.873 enrichment R; that for B16, 4.07 enrichment R; that for B17, 1.36 enrichment R. Take B18: the binding signal turned out to be 13.4 enrichment R. Turning to B19, the binding signal was determined as 1.22 enrichment R. The molecule B20 had a binding signal of 1.36 enrichment R.

On to B21, for which the binding signal was determined as 1.33 enrichment R. The molecule B22 displayed a binding signal of 1.13 enrichment R.
